# Screens deposited in PubChem by University of Kansas High Throughput Screening Laboratory.
# mHTT-CaM PPI inh: mutant huntingtin-calmodulin interaction inhibitors – biochemical, AlphaScreen, primary screen; AlphaScreen His-mHTT/GST-CaM binding, luminescence; inhibition, % at 15 µM; AID 1671202, 2021; 190,000 compounds, 3.6% hits;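 note: 0% = both proteins with DMSO and 100% = one protein alone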
# Pf apPOL block: Pf-apPOL inhibitors, biochemical, fluorescence; Recombinant Pf-apPOL, molecular beacon fluorescence, 1.5 h; 210,000 compounds, 0.25% hits; Plasmodium falciparum apicoplast DNA polymerase (apPOL); inhibition, % at 10 µM
# Starred values were filed as active, the others as inactive; nt = no result shown; ! = a repeat was not active. Most compounds without a hit are left out; they make up all but 3.5% or so of the library. Cut-off read from the data, not from the text of the source: active = inhibition above about 50%; inactive = the rest.
SMILES,mHTT-CaM PPI inh,Pf apPOL block
COc1ccc(C2=NN(/C(C)=C/C(C)=O)C(c3cccc([N+](=O)[O-])c3)C2)cc1 (stereo unspecified),5,-5
Cc1cc2oc(=O)cc(-c3cc4ccccc4o3)c2cc1O,6,3
COc1ccc(C2CC(C(F)(F)F)n3nc(C(=O)Nc4cc(C)cc(C)c4)cc3N2)cc1 (stereo unspecified),11,-3
O=C(NCc1ccc(Cl)c(Cl)c1)c1cccnc1Sc1cccc(C(F)(F)F)c1,nt,-11
Cc1cccc(NC(=O)CS(=O)(=O)c2cn(Cc3ccc(F)cc3)c3ccccc23)c1C,3,0
N#Cc1cnc2ccccc2c1N1CCC(C(=O)NCc2ccccc2)CC1,-4,4
CCOc1ccc(NC(=O)c2c(NC(=O)CNCCN3CCOCC3)sc3c2CCC3)cc1,81*,0
Cc1cc2c(=O)n(CC(=O)Nc3cccc(C(F)(F)F)c3)cnc2s1,-11,-1
COc1ccc(OC)c(NC(=O)c2c(NCc3ccccn3)sc3c2CCCC3)c1,59*,-18
O=C(c1ccccc1)N1CCC(CCNS(=O)(=O)c2ccc(F)cc2F)CC1,50*,3
Cc1c(Cl)cccc1S(=O)(=O)NCC(O)c1ccc(C(F)(F)F)cc1 (stereo unspecified),68*,-6
Cc1ccccc1CNC(=O)c1c(C)noc1-c1cccc(C(F)(F)F)c1,-11,4
Cc1ccc(C(=O)N2CCC3(CC2)NC(=O)c2cc(F)ccc2N3C)c(C)c1,56*,0
CC1(C(=O)NCc2ccccc2)CCC(=O)N1Cc1cccc(Cl)c1 (stereo unspecified),19,1
COc1cccc(C2CC(c3cccc(OC)c3OC)n3ncnc3N2)c1 (stereo unspecified),2,2
O=C(Nc1ccc(S(=O)(=O)Nc2cccc(Cl)c2Cl)cc1)c1ccc([N+](=O)[O-])cc1,62*,-7
C=CCn1c(C)nc2ccccc21,5,-1
O=C1C(=Cc2ccc(Br)cc2)Oc2cc(O)ccc21,-1,-7
COc1cc(C(=O)NCC2COC3(CCCCC3)O2)cc(OC)c1OC (stereo unspecified),0,-9
N#CCCn1c2c(c3ccccc31)CCCC2,22,-8
COc1ccc(-c2nc3cc(C)ccc3o2)cc1N,34,6
COc1cccc(CNc2cccc3cccnc23)c1O,54*,-5
Cn1nc(C(=O)NCc2ccc(Cl)cc2)c2c1CCN(C(=O)Cc1ccccc1)C2,95*,2
CC(=O)Oc1ccc2c(=O)c(Oc3ccccc3Br)c(C(F)(F)F)oc2c1,52*,0
CS(=O)(=O)N(CC(=O)Nc1ccccc1F)c1ccc(I)cc1,-1,-4
SMILES,mHTT-CaM PPI inh,Pf apPOL block
CC(C)(C)c1cc(Cl)c(O)c(N=Cc2cc3c(cc2[N+](=O)[O-])OCO3)c1,85*,1
c1ccc(-c2ccccn2)nc1,nt,-5
CCn1cnc2c(-c3ccccc3)csc2c1=O,-10,-8
CCN(CC)c1ccc(CNc2ccc3c(c2)ncn3CC)cc1,94*,-2
OC(COc1ccc2c(c1)OCO2)CN1CCN(Cc2ccccc2)CC1 (stereo unspecified),6,-6
CCn1cc2c3c(cccc31)CN(C(=O)c1ccc(OC)c(F)c1)CC2,52*,-5
COc1cc(/C=C2/C(=O)ON=C2C)ccc1OCc1ccc(C)cc1,70*,-9
CCCCC[C@H](C)N1C[C@H](COCc2ccccc2)Oc2cc(N3CCC[C@H]3C(N)=O)ccc2S1(=O)=O,42,-18
O=C1c2ccccc2-c2onc3c(Br)cc(Br)c1c23,10,-1
Cc1cccc(N2C(N)=C(C#N)C(c3cc(Br)cs3)C3=C2CCCC3=O)c1 (stereo unspecified),51*,80*
O=C(Nc1ccc2c(c1)OCO2)C1CCN(c2cncnc2N2CCCCC2)CC1,29,5
CCC/C=C/c1ccc(CN2C(C)C(=O)N(Cc3cn(Cc4ccco4)nn3)CCS2(=O)=O)cc1 (stereo unspecified),35,-4
COc1cc(C(CCN2CCCC2)c2c(OC)cc(OC)c3ccc(=O)oc23)cc(OC)c1OC (stereo unspecified),8,-3
Cc1ccc(S(=O)(=O)N=C2C=C(Nc3cccc(C(=O)O)c3)C(=O)c3ccccc32)cc1,62*,4
O=[N+]([O-])c1cc(Br)c2nsnc2c1N1CCOCC1,67*!,-2
COc1ccccc1Nc1ncc2c(n1)CCN(Cc1ccc(F)cc1)C2,-8,36
COc1ccc(CC(=O)N2CCCC2c2cccc(C)c2)cc1 (stereo unspecified),16,9
CCOC(=O)N1CCc2c(sc(NC(=O)c3cc(C)on3)c2C(=O)OC)C1,-12,-2
CCc1ccccc1NCn1nnc2ccccc21,21,1
O=C(CC1(O)C(=O)N(Cc2ccccc2)c2ccccc21)c1ccc(Br)s1 (stereo unspecified),52*,-9
O=C(CSc1cn(CCNC(=O)c2ccccc2F)c2ccccc12)NCc1ccco1,13,0
CCCn1cc2c3c(cccc31)CN(C(=O)NCc1ccc(OC)cc1)CC2,18,-2
COc1cc2c(cc1OC)C(C(=O)NCCc1cccc(C)c1)C1c3ccccc3CCN1C2=O (stereo unspecified),89*,-1
COc1ccc(C2=N/C(=C/c3cc(OC)c(OC)c(OC)c3)C(=O)O2)c(Cl)c1,6,-1
Cc1cccc(Nc2ccc(NCCNC(=O)c3ccccc3C(F)(F)F)nn2)n1,1,-8
SMILES,mHTT-CaM PPI inh,Pf apPOL block
C#CCN1C(=O)C(O)(CC(=O)c2ccc3c(c2)CCCC3)c2ccccc21 (stereo unspecified),14,-6
CCNC(=O)c1cc2nc(N(C)C)n(-c3ccccc3)c2s1,1,-2
COc1cccc(C(=O)Nc2nnc3ccccn23)c1,71*,-4
CCOc1ccccc1N=Cc1c(O)n(-c2ccccc2OC)c(=O)c2ccccc12,5,-9
CC(=O)N1CCN(C(=O)C23CC4(C)CC(C)(CC(C)(C4)C2)C3)CC1,9,-4
Cc1ccc(C2CC(c3cccs3)=NN2C(=O)CN(C)C(=O)C(C)C)cc1 (stereo unspecified),26,0
NC(=O)c1ccc(N=c2oc3c(Cl)cc(Cl)cc3cc2C(N)=O)cc1,1,-6
O=C(NC1CC(=O)N(Cc2ccccc2)C1)c1ccsc1 (stereo unspecified),-2,0
Cc1ccc(Sc2nccnc2N2CCC(C(=O)NCC3CCCO3)CC2)cc1 (stereo unspecified),7,-2
c1coc(CN2CCC(Nc3ncnc4c3CCC4)C2)c1 (stereo unspecified),13,5
CC(Oc1ccccc1)C(=O)Nc1ccc(O)cc1C(=O)O (stereo unspecified),0,-3
COc1ccc(-c2cc(N3CCCC(C(=O)Nc4cccc5cccnc45)C3)ncn2)cc1 (stereo unspecified),17,-9
CC1CC(OCC(O)CN2CCC(CN3C(=O)c4cccc5cccc(c45)C3=O)CC2)CC(C)(C)C1 (stereo unspecified),37,77*
COc1ccc(N=c2scc(-c3ccc4c(c3)OCCO4)n2CCO)cc1,53*,-2
Cn1cccc1CN1CCc2nc(N3CCCCC3)nc(Oc3ccccc3)c2C1,71*,2
CC(=O)c1ccc(-c2cccc([C@H]3[C@@H]4C=CCC[C@@]4(C)C(=O)N3Cc3ccccc3)c2)cc1,85*,-2
Cc1ccc(C)c(S(=O)(=O)N2CCCC2CNC(=O)c2c(F)cccc2F)c1 (stereo unspecified),0,-4
